Inconclusive results are not listed. Unmarked numbers belong to inactive results. Active and inactive are the calls of the source. Unless noted, calls come from the whole dose curve; as a rule, active = well fitted curve in the direction sought with a large enough effect; inconclusive = small, poorly fitted or top-dose-only effect, or another doubt; inactive = no such curve, though single readings can be large; an effect the other way counts as inactive or inconclusive.

The target in test [1] is Cellular tumor antigen p53 (Homo sapiens) (UniProt P04637). The experiment in a line: Primary qHTS for small molecule compounds that upregulate eGFP-tagged delta133p53alpha (in N-terminal) cells. (AID 2060322).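 For activation: cells pre-induced with doxycycline then dosed without doxycycline; 0% = DMSO vehicle and 100% = reference activator.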 Note: nearly all actives have a fitted effect of over 75% in size. Note: potency is the fitted concentration of half-maximal effect. To be noted: NCI-H358 eGFP-delta133p53alpha fluorescence, 24 h; activation: active compounds read high. In short, it runs like this: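 NCI-H358 cells pre-induced 24 h with 10 ng/ml doxycycline for eGFP-delta133p53alpha, plated dox-free and exposed 24 h at 37C to titrated compounds. Fixed, Hoechst-stained; gated GFP peak intensity by laser scanning cytometry, normalized to DMSO (0%) and 57.5 uM 5-azacytidine (100%).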
In general terms: Quantitative high-throughput screening tests each substance at several concentrations.

For test [2], the target named is Aldehyde dehydrogenase, mitochondrial (Homo sapiens) (UniProt P05091). The experiment in a line: qHTS for Inhibitors of the Aldehyde Dehydrogenase Family (ALDH2) Confirmatory screens (AID 2061303; active = well fitted inhibition curve with a large enough effect; title and protocol of this record describe different tests; note: % is set by controls: 0 for no effect and ±100 for the full control effect; nearly all actives have a fitted effect of over 45% in size). To be noted: ALDH inhibition qHTS; series mostly up to 45.4 µM.
The target is the same in test [3]. The experiment in a line: qHTS for Inhibitors of the Aldehyde Dehydrogenase Family (ALDH2) Primary screen (AID 2061308).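 Note: plate controls were vehicle for no effect and reference inhibitor for full effect; nearly all actives have a fitted effect of over 55% in size.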 The note with it: ALDH2 enzyme inhibition qHTS, 1536-well; series mostly up to 56 µM.
In test [4] the target is Retinaldehyde dehydrogenase 3 (Homo sapiens) (UniProt P47895). Briefly: qHTS for Inhibitors of the Aldehyde Dehydrogenase Family (ALDH1A3) Confirmatory screens (AID 2061311). Note: nearly all actives have a fitted effect of over 60% in size. Note: potency is the fitted concentration of half-maximal effect. To be noted: ALDH inhibition qHTS; series mostly up to 46 µM.
Test [5] has the same target. The experiment in a line: qHTS for Inhibitors of the Aldehyde Dehydrogenase Family (ALDH1A3) Validation screen (AID 2061312). Note: % is set by controls: 0 for no effect and ±100 for the full control effect; nearly all actives have a fitted effect of over 45% in size. The note with it: ALDH1A3 enzyme inhibition qHTS validation, fluorescence; series mostly up to 84.7 µM.
Test [6] has the same target. Briefly: qHTS for Inhibitors of the Aldehyde Dehydrogenase Family (ALDH1A3) Primary screen (AID 2061315).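 Note: plate controls were DMSO vehicle for no effect and reference inhibitor for full effect.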 The note with it: ALDH inhibition qHTS; series mostly up to 56 µM.
Test [7] addresses Aldehyde dehydrogenase 1A1 (Homo sapiens) (UniProt P00352). The experiment in a line: qHTS for Inhibitors of the Aldehyde Dehydrogenase Family (ALDH1A1) Confirmatory screens (AID 2061316). Note: nearly all actives have a fitted effect of over 65% in size. To be noted: ALDH inhibition qHTS; series mostly up to 47.3 µM.
A short description of test [8]: BET inhibitor-based combinations targeting novel dependencies in MECOM-rearranged (r) AML: SET-2 cell line (AID 2202231).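 Note: plate controls were DMSO treated cells for no effect and wells without cells for full effect; nearly all actives have a fitted effect of over 35% in size.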 The note with it: SET-2 AML cells viability, CellTiter-Glo luminescence, 48 h; viability: active compounds read low, concentration not given here. In short, it runs like this: (§1)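 Cells were plated at 500 per well and exposed to an 11-point dose series of each drug for 48 hr. Viability was measured by CellTiter-Glo luminescence, normalized to DMSO and empty-well controls, and summarized as AUC and per-cell-line Z-AUC.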

The nature of test [9]: BET inhibitor-based combinations targeting novel dependencies in MECOM-rearranged (r) AML: OCI-AML3 cell line (AID 2202232).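 Note: plate controls were DMSO vehicle wells for no effect and wells without cells for full effect; nearly all actives have a fitted effect of over 35% in size.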 To be noted: CellTiter-Glo luminescence, 48 h; Potency: OCI-AML3 viability; series mostly up to 46 µM. An outline of the steps:
as §1
Background: ATP-based viability assays read luminescence as a measure of living cells.

Test [10] in a line: BET inhibitor-based combinations targeting novel dependencies in MECOM-rearranged (r) AML: MV-4-11 cell line (AID 2202233).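 Note: plate controls were DMSO for no effect and blank wells for full effect; nearly all actives have a fitted effect of over 45% in size.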 The note with it: MV-4-11 AML viability, CellTiter-Glo luminescence, 48 h; series mostly up to 46 µM. An outline of the steps:
(§2)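 Activity is given as area under the curve and as Z-AUC, mean-centred within each cell line. It comes from 11-point dose curves normalized to DMSO and empty wells. CellTiter-Glo luminescence was read after 48 hr drug exposure of 500 cells/well.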

The nature of test [11]: BET inhibitor-based combinations targeting novel dependencies in MECOM-rearranged (r) AML: UCSD-AML1 cell line (AID 2202235).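 Note: plate controls were DMSO vehicle wells for no effect and blank wells for full effect; nearly all actives have a fitted effect of over 40% in size.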 The note with it: UCSD-AML1 AML cells viability, CellTiter-Glo, 48 h; series mostly up to 46 µM. An outline of the steps: as §2
A short description of test [12]: BET inhibitor-based combinations targeting novel dependencies in MECOM-rearranged (r) AML: AML-191 cell line (AID 2202236;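 note: plate controls were vehicle wells for no effect and wells without cells for full effect; nearly all actives have a fitted effect of over 35% in size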). To be noted: AML-191 viability, CellTiter-Glo luminescence, 48 h; series mostly up to 46 µM. In short, it runs like this:
as §1

Test [13] can be described thus: BET inhibitor-based combinations targeting novel dependencies in MECOM-rearranged (r) AML: AML-194 cell line (AID 2202237;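 note: plate controls were vehicle wells for no effect and wells without cells for full effect; nearly all actives have a fitted effect of over 40% in size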). To be noted: AML-194 (MECOM-r AML) viability, CellTiter-Glo, 48 h; series mostly up to 46 µM. In short, it runs like this: as §1
In test [14] the target is Retinal dehydrogenase 2 (Homo sapiens) (UniProt O94788). The experiment in a line: qHTS for Inhibitors of the Aldehyde Dehydrogenase Family (ALDH1A2) Confirmation screens (AID 2061314). Note: nearly all actives have a fitted effect of over 65% in size. To be noted: ALDH1A2 enzyme inhibition qHTS confirmation; series mostly up to 45.9 µM.
Test [15] in a line: qHTS for Inhibitors of the Aldehyde Dehydrogenase Family (ALDH1A2, ALDH1A3, ALDH2, ALDH3A1) (AID 2061307). Note: % is set by controls: 0 for no effect and ±100 for the full control effect; nearly all actives have a fitted effect of over 50% in size. To be noted: ALDH inhibition qHTS; series mostly up to 50.3 µM.

Chain of Cellular tumor antigen p53 (Homo sapiens) (P04637 whole entry, looked up): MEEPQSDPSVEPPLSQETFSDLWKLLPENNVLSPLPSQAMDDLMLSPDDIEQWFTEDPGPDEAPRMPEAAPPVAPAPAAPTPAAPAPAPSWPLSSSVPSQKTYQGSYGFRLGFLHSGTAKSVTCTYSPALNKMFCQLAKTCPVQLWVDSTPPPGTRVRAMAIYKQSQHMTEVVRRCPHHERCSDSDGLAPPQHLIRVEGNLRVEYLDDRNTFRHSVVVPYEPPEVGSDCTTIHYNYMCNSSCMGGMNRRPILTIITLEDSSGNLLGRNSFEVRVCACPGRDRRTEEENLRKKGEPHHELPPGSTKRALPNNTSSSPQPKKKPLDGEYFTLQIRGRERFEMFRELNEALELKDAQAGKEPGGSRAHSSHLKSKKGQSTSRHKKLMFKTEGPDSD

With `CCOC(=O)C1=C(N)Oc2ccc(Cl)cc2C1C(C#N)C(=O)OCC` (centres undefined), the Potency in test [1] was 23.9 µM (active); in test [4], 12.7 µM (active). Besides, the Potency result in [2], in test [3], in test [5], in test [6] and in [7] was “inactive” each time.

A word on the viability: it is a read-out of living cells in per cent, often relative to untreated cells. Regarding `CCOC(=O)C1=C(N)Oc2ccc(Br)cc2C1C(C#N)C(=O)OCC` (centres undefined), the figures for the Potency in test [1] and in test [4] were 30.1 µM (active) and 11.3 µM (active), respectively. The Potency result in test [2], in [3], in [5], in test [6], in [9] and in [10] was “inactive” in each case. In addition, the Potency result in test [11], in test [12] and in test [13] was “inactive” each time. Besides, the viability in [8] is 112%.

Take `O=C(Nc1ccccc1)N1CCN(Cc2ccc3ccccc3n2)CC1`: in test [1], the activation was 8.59%. Besides, the Potency result in [2], in [3], in test [4], in test [5], in test [14] and in test [6] was “inactive” throughout. For the same compound, in test [7], the Potency entry was “inactive”.

For the compound `CCCCNC(=O)[C@@H]1Cc2ccccc2N1C(=O)[C@@H](N)CC`, the activation in [1] is -9.55%. Further, the Potency result in test [2], in test [15], in test [4], in test [14], in test [6] and in test [7] was “inactive” in each case.

Consider `CC1(C)CCC2(C(=O)OC3OC(CO)C(O)C(O)C3O)CCC3(C)C(=CCC4C5(C)CCC(O)C(C)(C(=O)O)C5CCC43C)C2C1O` (centres undefined), for which, in test [1], the activation was 3.57%. Moreover, the Potency entry in [2], in test [3], in [4], in [14], in [6] and in test [7] was “inactive” throughout.

`N[C@@H](CCNCc1ccc(Cl)cc1)C(=O)N1CCCCC1`: the activation in test [1] is 1.91%. Besides, the Potency entry in test [2], in test [15], in test [5], in test [14], in test [6] and in test [7] was “inactive” throughout.

As to `COC(=O)c1ccc(O[C@@H]2O[C@H](CO)[C@@H](O)[C@H](O)[C@H]2O)c(OC)c1`, the activation in test [1] is -13.4%. Besides, the Potency result in [2] and in test [3] was “inactive” throughout. Moreover, the Potency in test [4] was 17.5 µM (active).

As for `COc1ccc(CCO[C@@H]2CCCC[C@H]2N2CC[C@@H](O)C2)cc1OC`, the activation in test [1] was -0.477%. Moreover, the Potency result in test [2], in [15], in test [4], in [14], in [6] and in test [7] was “inactive” throughout.

These data come from PubChem BioAssay (NCATS).
